The text below walks through data of PubChem BioAssay AID488969 (Vanderbilt High Throughput Screening Facility, 2010).

Over roughly 110,000 compounds, “z-score” has its median near -0.1; the highest 2% begin near 2. Only a selection was taken, and the highest values are over-represented in it overall. The source made the active and inactive calls.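 The calls were made as follows: active = z-score in the third read window above 3 or below -3; inactive = the rest.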

For this assay, the target named is Metabotropic glutamate receptor 8 (Rattus norvegicus) (UniProt P70579). Kind of assay: rat mGluR8 modulators via GIRK flux, primary screen, cell-based, thallium flux, HTS (AID 488969). The note with it: HEK293 rat mGluR8, GIRK (G protein-gated inwardly rectifying potassium channel) thallium flux, FluoZin2; at 10 µM; stronger effect = higher value; submaximal glutamate (EC20) added with thallium.
Metabotropic glutamate receptor 8 (Rattus norvegicus), sequence (P70579 whole entry, looked up): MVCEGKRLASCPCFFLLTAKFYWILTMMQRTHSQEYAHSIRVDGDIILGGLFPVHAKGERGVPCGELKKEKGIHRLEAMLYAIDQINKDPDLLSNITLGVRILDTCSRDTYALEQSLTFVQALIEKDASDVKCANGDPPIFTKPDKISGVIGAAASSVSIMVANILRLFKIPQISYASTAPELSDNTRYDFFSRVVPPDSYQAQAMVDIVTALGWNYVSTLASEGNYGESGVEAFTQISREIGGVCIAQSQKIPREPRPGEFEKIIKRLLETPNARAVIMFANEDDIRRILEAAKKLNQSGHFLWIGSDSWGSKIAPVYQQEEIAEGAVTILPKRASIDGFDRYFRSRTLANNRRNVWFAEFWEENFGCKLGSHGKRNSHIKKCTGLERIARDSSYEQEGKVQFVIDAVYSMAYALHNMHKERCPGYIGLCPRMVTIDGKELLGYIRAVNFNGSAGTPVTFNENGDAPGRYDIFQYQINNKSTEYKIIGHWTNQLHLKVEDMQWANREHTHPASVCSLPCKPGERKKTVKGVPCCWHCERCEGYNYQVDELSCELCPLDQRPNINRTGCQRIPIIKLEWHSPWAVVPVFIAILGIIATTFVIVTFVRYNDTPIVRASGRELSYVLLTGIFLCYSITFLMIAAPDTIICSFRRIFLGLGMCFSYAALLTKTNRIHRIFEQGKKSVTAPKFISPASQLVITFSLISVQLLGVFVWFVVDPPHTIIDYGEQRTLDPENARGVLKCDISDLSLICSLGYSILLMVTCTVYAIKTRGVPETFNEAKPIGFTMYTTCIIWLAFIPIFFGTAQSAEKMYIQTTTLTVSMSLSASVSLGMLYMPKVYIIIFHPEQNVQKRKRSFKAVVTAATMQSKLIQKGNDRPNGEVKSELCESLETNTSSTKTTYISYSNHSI
`Cc1c(Cl)cccc1NC(=S)NNc1ncc(C(F)(F)F)cc1Cl` returned a z-score of 0.506.

Molecule `CCOC(=O)/C(C#N)=C/C1=C(N2CCCC2)CC(C)(CC)OC1` (stereo unspecified) yielded a z-score of -0.501.

Regarding `COc1ccc(NC(=S)SC)cc1OC`, the z-score is 3.35 (active).

With `CCNS(=O)(=O)c1cc(S(C)(=O)=O)ccc1Cl`, the z-score was 8.32 (active).

For `O=C(CSc1nncs1)NCc1ccc2c(c1)OCO2`, the z-score was -0.652.

For `CCn1c(SCC(=O)Nc2ccc(C(=O)OC)cc2)nc2cccnc21`, the z-score is -0.121.

In turn, `c1csc(-c2nnc(NC3CCCCC3)c3ccccc23)c1` gave a z-score of -1.27.

As for `O=C(O)C(Cc1c[nH]c2ccccc12)NS(=O)(=O)c1cccc2nsnc12` (stereo unspecified), the z-score came out at 0.00264.

`CSc1nc2ccc(NC(=O)c3nn(C(C)C)c(=O)c4ccccc34)cc2s1` displayed a z-score of -0.391.

The molecule `CC(NC(=S)Nc1ccccc1OC(F)F)C(C)(C)C` (stereo unspecified) had a z-score of -0.263.

In turn, `O=C(Cc1csc(N2CCOCC2)n1)N/N=C/c1ccc(Cl)cc1Cl` registered a z-score of -0.885.

Take `Cc1ccccc1-c1n[nH]c(=S)o1`: the z-score was found to be 0.676.

Molecule `CSc1nnc(CNC(=O)C23CC4CC(CC(C4)C2)C3)n1Cc1ccccc1` returned a z-score of -0.331.

`CCCc1nc(SCC(=O)N2CCC(Cc3ccccc3)CC2)c2c(=O)n(C)c(=O)n(C)c2n1` registered a z-score of 1.98.

In turn, `O=C(COC(=O)c1ccc2c(c1)C(=O)N(c1cccc3ncccc13)C2=O)c1ccc(Cl)cc1` returned a z-score of -0.619.

For `CCCOc1ccc(C(=O)N2CCCC2)cc1OC`, the z-score is -0.411.

Regarding `Cc1cccc(NC(=S)NNC(=O)c2csc(C(C)C)c2)c1`, the z-score was 8.28 (active).

As for `Cc1ccc(CSc2nnc(-c3ccc(S(=O)(=O)N4CCCC4)cc3)o2)cc1`, the z-score is 1.62.

With `CC1CCCN(S(=O)(=O)c2ccc(C(=O)Nc3ccccc3-c3nc4ccccc4[nH]3)cc2)C1` (stereo unspecified), the z-score was -0.205.

`Cc1ccc2ccc(S(=O)(=O)n3nc(C)cc3C)cc2c1`: the z-score worked out at -0.75.

Molecule `CCCCCOC(=O)Cn1c(N2CCOCC2)nc2c1c(=O)[nH]c(=O)n2C` yielded a z-score of -0.228.

Take `Cc1cccc(-c2cc3nc4c(c(N5CCC6(CC5)OCCO6)n3n2)CCCC4)c1`: the z-score was 0.391.

Regarding `CCn1c(N)c(C(=O)NCc2ccco2)sc1=S`, the z-score was 4.44 (active).

Take `Cc1ccc(Nc2nc(N)c([N+](=O)[O-])c(N3CCCC(C)C3)n2)cc1C` (stereo unspecified): the z-score came to 2.26.

Turning to `COc1cccc(C(=O)OCC(=O)Nc2cc(C)c(C)cc2[N+](=O)[O-])c1`, the z-score amounted to -0.131.

As to `O=C(CCCC(=O)NC1CCCC1)NC1CCCC1`, the z-score was determined as -0.0851.

In turn, `O=C1c2ccccc2NC(c2ccco2)N1O` (stereo unspecified) registered a z-score of -0.422.

`O=C(NC1CCCCCC1)C1c2ccccc2C(=O)N1CCCN1CCOCC1` (stereo unspecified) displayed a z-score of -0.316.

`CCN(CC)C(=O)Oc1ccc2cc(Br)ccc2c1`: the z-score came out at 0.935.

With `O=C(/C=C/c1ccc2c(c1)OCCCO2)c1ccccc1O`, the z-score was determined as 0.562.

On to `CCN(CC)CCCN1C(=O)c2oc3ccccc3c(=O)c2C1c1cccs1` (stereo unspecified), for which the z-score is 13.2 (active).

Molecule `S=c1[nH]nc(C2CCCCC2)n1/N=C/c1cccs1` came in with a z-score of 2.48.

Regarding `c1nc(NCC2CCCO2)c2[nH]cnc2n1` (stereo unspecified), the z-score is 0.26.

As for `Cc1ccc(C)c(Nc2c([N+](=O)[O-])cc(C(=O)N3CC(=O)Nc4ccccc43)cc2[N+](=O)[O-])c1`, the z-score is 4.62 (active).

The molecule `CN(C(=S)Nc1ccc(SC(F)F)cc1)c1ccc(O)cc1` returned a z-score of 0.142.

Turning to `c1ccc2sc(C3CCN(Cc4nnnn4Cc4ccc5c(c4)OCO5)CC3)nc2c1`, the z-score is 0.227.

Take `CC1CCCN(S(=O)(=O)c2ccc(C(=O)Nc3nnc(-c4ccccc4Cl)o3)cc2)C1` (stereo unspecified): the z-score was 3.98 (active).

Consider `Cc1cc2cc(CN(CCN3CCOCC3)C(=O)Nc3ccccc3F)c(=O)[nH]c2cc1C`, for which the z-score was -0.536.

`Nc1cc(N)nc(SCC(=O)Nc2ccccc2)n1` gave a z-score of -0.306.

Consider `Cc1cccc2c(=O)cc(C)n(CC(=O)N3CCCCC3)c12`, for which the z-score was 3.39 (active).

`CSc1nc(Sc2ccc(Cl)cc2)c2ccccc2n1` came in with a z-score of 0.0499.

`Cc1ccc(CSc2ncnc3c2cnn3-c2ccc(C)cc2)cc1` showed a z-score of 1.75.

In the case of `O=C(CCSc1nc(-c2ccc3c(c2)OCO3)cc(C(F)(F)F)n1)NCc1ccco1`, the z-score is 0.587.

`CC12CCC(C(=O)N(CC(O)CN3CCCCC3)C1=O)C2(C)C` (stereo unspecified) registered a z-score of 0.169.

Take `O=c1c(C(c2ccccc2)c2c(O)sc3ccccc3c2=O)c(O)sc2ccccc12`: the z-score was 7.03 (active).

As for `O=c1c2c(nc3cc(-c4cccc(Cl)c4)[nH]n13)CCC2`, the z-score was 0.391.

`S=C1CCSc2ccc(Cl)cc2N1`: the z-score was 9.14 (active).

`Cc1ccc(CNC(=O)C(=O)NCCCn2ccnc2)cc1`: the z-score was -0.281.

The molecule `COc1cccc(OCC(=O)N(Cc2nc(-c3ccc(Cl)cc3)no2)C(C)C)c1` had a z-score of 0.0492.

On to `Cc1ccc(C)c(N2C(=O)CN=C2Nc2ccccc2Cl)c1`, for which the z-score is -0.307.

The molecule `Cc1nc(NC(=O)c2ccccc2)sc1-c1csc(NCc2ccco2)n1` showed a z-score of 0.00275.

Molecule `CC(C)n1c(=S)[nH]c2ccccc21` showed a z-score of -0.0644.

Turning to `COc1cc(OC)cc(C(=O)NC(=S)NCCc2ccccc2)c1`, the z-score was determined as 2.08.

For the molecule `Cc1ccc(NC(=O)c2ccc(COc3ccc4c(c3)CCC4)cc2)c(C)c1`, the z-score was 3.36 (active).

Consider `CC(C)(C)NC(=O)c1ccc2nccnc2c1`, for which the z-score is 0.232.

Molecule `COc1ccc(CNC(=O)CSc2ccc(Br)cc2)cc1OC` yielded a z-score of 0.192.

Regarding `O=C(c1ccc(Cn2c(=O)[nH]c3ccccc3c2=O)cc1)N1CCN(c2ccc(Cl)cc2)CC1`, the z-score was determined as -0.127.

`COC(=O)c1c(NC(=O)c2ccccc2N(C)S(=O)(=O)c2ccccc2)sc2c1CCCC2` gave a z-score of -0.215.

The molecule `C=CCn1c(=NC(=O)c2ccco2)sc2cc(C(=O)OC)ccc21` had a z-score of 0.103.

In turn, `CC1(C)CC(=O)C2=C(C1)OC(N)=C(C#N)C2c1cn(-c2ccccc2)nc1-c1ccc(F)cc1` (stereo unspecified) yielded a z-score of -0.436.

For `CCCn1c(=N)n(CC(O)COc2cccc(C)c2)c2ccccc21` (stereo unspecified), the z-score was 3.74 (active).

Molecule `CCOC(=O)/C(C#N)=C\C1=C(N2CCCC2)CC(C)(C)OC1` registered a z-score of 0.457.

In the case of `Cc1ccc(OCC(O)Cn2c(=N)n(Cc3ccccc3)c3ccccc32)cc1` (stereo unspecified), the z-score was 4.01 (active).

Take `CCc1cccc(CC)c1NC(=O)COC(=O)c1ccc2c(c1)S(=O)(=O)c1ccccc1C2=O`: the z-score is -0.326.

As to `CCOC(=O)c1nnc(-c2ccccc2)nc1Oc1ccccc1Cl`, the z-score stood at -0.346.

Take `O=C(Cn1[nH]c(=O)c2ccccc2c1=O)NCc1cccnc1`: the z-score is -0.377.

On to `Nc1nc(SCC(=O)N2CCCC2)[nH]c(=O)c1NC(=O)c1ccco1`, for which the z-score is 0.975.

In turn, `COc1cc(C(=O)OCCN2CCCCC2)ccc1O` had a z-score of 0.0129.

For the molecule `CC(C)(C)Nc1nc2nonc2nc1NC(C)(C)C`, the z-score is -0.28.

On to `Cc1cc(Cl)ccc1NC(=S)NCc1ccccc1Cl`, for which the z-score came to 0.000558.

`O=C(c1cc(-c2ccc(Cl)cc2Cl)on1)N1CCOCC1` registered a z-score of -0.321.

Regarding `O=[N+]([O-])c1ccc(OCC(O)CN2CCN(c3ccccc3F)CC2)cc1` (stereo unspecified), the z-score amounted to -0.357.

The molecule `COc1ccc(-c2c3c([nH]c(=S)c2C#N)CCC3)cc1` had a z-score of 2.17.

As for `CC(C)CC(=O)NCCCCc1ccccc1`, the z-score is -0.29.

In turn, `COc1cc2[nH]c(=O)n(CCC(=O)N3CCC(N4CCCCC4)CC3)c(=O)c2cc1OC` came in with a z-score of 0.8.

In turn, `Cc1cccc(CSCCNC(=O)Nc2ccccc2)c1` had a z-score of -0.872.

`O=C(NCCSc1c[nH]c2ccccc12)c1ccc(Br)o1` registered a z-score of -0.00412.

`C=C(C)C1CC=C(C)/C(=N\NC(=O)CCc2ccccc2)C1` (stereo unspecified) yielded a z-score of -0.339.

Consider `CNC(=S)N=Nc1c(O)[nH]c2ccc(C(C)C)cc12`, for which the z-score was 5.56 (active).

The molecule `COc1ccc2nc(/N=C\N(C)C)sc2c1` displayed a z-score of 0.401.

In the case of `Nc1ccc(C(=O)Nc2nc3ccccc3s2)cc1`, the z-score stood at -0.363.

Molecule `Cn1c(SCc2nnc(-c3ccc(F)cc3)o2)nnc1C1COc2ccccc2O1` (stereo unspecified) showed a z-score of -0.382.

`COc1ccc(C(CCNC(C)c2ccccc2)c2ccc(F)cc2)cc1` (stereo unspecified) had a z-score of 1.71.

Regarding `COc1ccccc1/C=C/C=N\N1CCN(Cc2ccccc2Cl)CC1`, the z-score was 5.52 (active).

Regarding `CCC(C)Cn1c(S(=O)(=O)O)nc2ccccc21` (stereo unspecified), the z-score is -0.238.

As for `COc1cc(-c2nnc(-c3cccs3)o2)cc(OC)c1OC`, the z-score came out at 2.27.

As to `COc1c(Cl)cc(Cl)cc1C(=O)Nc1ccc(NC(=O)c2cccs2)cc1`, the z-score was 0.021.

`Cc1ccc(S(=O)(=O)N2CCN(C(=O)CN3C(=O)NC4(CCOc5ccccc54)C3=O)CC2)cc1` (stereo unspecified) returned a z-score of 0.106.

For the molecule `CC(C)(C)c1nnc(N/N=C/c2ccc(Br)cc2)n(N)c1=O`, the z-score amounted to 0.0626.

On to `CCN=c1scc(-c2ccco2)n1/N=C/c1ccc(O)cc1`, for which the z-score is 6.24 (active).

On to `O=S(=O)(c1ccc(NC(=S)Nc2ccc3c(c2)OCO3)cc1)N1CCOCC1`, for which the z-score was 0.154.

Take `O=c1c2ccccc2nc(-c2ccc(Cl)cc2)n1C1CCS(=O)(=O)C1` (stereo unspecified): the z-score was -0.341.

On to `Cc1ccc2occ(-c3nn[nH]n3)c(=O)c2c1`, for which the z-score is 0.366.

Take `CCc1cccc2c(C(=O)COC(=O)c3ccc(O)cc3)c[nH]c12`: the z-score is -0.12.

The molecule `C=CCN1C(=O)C(CC(=O)Nc2ccccc2)SC1=Nc1c(C)n(C)n(-c2ccccc2)c1=O` (stereo unspecified) came in with a z-score of 1.07.

As to `Cc1ccc(OCC(=O)Nc2ccccc2N2CCOCC2)c(C)c1`, the z-score is 0.00977.

`O=C(CN1CCCCC1)Nc1ccc(S(=O)(=O)N2CCOCC2)cc1` had a z-score of -0.0871.

As for `Cc1cccc(Oc2cc(NC(=O)c3ccccc3)cc([N+](=O)[O-])c2)c1`, the z-score was determined as -0.382.

In turn, `CCOC(=O)N1CCC(N2C(=O)c3ccc(C(=O)NCc4ccco4)cc3C2=O)CC1` yielded a z-score of -0.36.

Turning to `COc1ccc(C(=O)Nc2c(C)ccc3nsnc23)cc1[N+](=O)[O-]`, the z-score was 0.723.

Take `Cc1cc(NC(=O)CSc2nc(C3CC3)nc3sc(C)c(C)c23)no1`: the z-score is 12.4 (active).

`CC(C)Cn1c(N)c(C(=O)CSc2nnnn2C)c(=O)n(C)c1=O` returned a z-score of -0.302.

With `Cc1c(C(=O)Nc2ccc(-c3nnc4n3CCCCC4)cc2)oc2ccc(Br)cc12`, the z-score was -0.49.

Molecule `FC(F)(F)C1=CC(c2ccccc2)=NCCN1` came in with a z-score of -0.25.

Turning to `Cc1ccccc1NC1C=CS(=O)(=O)C1` (stereo unspecified), the z-score is -0.358.

As for `CN1CCN(Cc2cccc(Oc3ccc(Cl)cc3)c2)CC1`, the z-score was 4 (active).

For `Cc1cccc(/C(N)=N/OC(=O)c2ccc(Cl)cc2Cl)c1`, the z-score was -0.137.

Molecule `COc1cc(/C=C2/SC(=S)NC2=O)ccc1OS(=O)(=O)c1ccc(C)cc1` showed a z-score of -2.12.

For `COc1cc2c(cc1NC(=O)C(C)NCc1ccccc1)oc1ccccc12` (stereo unspecified), the z-score was 0.0909.

Regarding `CSc1nc(C)cc(OCC(=O)N2CCOCC2)n1`, the z-score was 0.387.

In the case of `CCCCNC(=S)NC(=O)c1ccc([N+](=O)[O-])cc1`, the z-score is 7.01 (active).

The molecule `N=C1S/C(=C\c2cn[nH]c2-c2ccc(F)cc2)C(=O)N1c1ccccc1F` displayed a z-score of 0.348.

As to `CCCCOC(=O)Nc1ccc(C(N)=O)cc1`, the z-score was 0.507.

In turn, `NC(=S)N/N=C/c1ccc(-c2ccc(Cl)c(Cl)c2)o1` displayed a z-score of 0.653.

In turn, `Cc1cc(=O)[nH]c(SCC(=O)C23CC4CC(CC(C4)C2)C3)c1C#N` registered a z-score of -0.0485.

In turn, `O=C(CSc1cnc2ccccc2n1)NC1CCCC1` had a z-score of -0.494.
